Our source for the composite z-score and z-score values is PubChem BioAssay.

SMILES strings stand for the structures. Activity calls are given as the source filed them.

The subject of assay [1] is Plasmodium falciparum Sir2 (PF13_0152, Sir2A). The assay can be described thus: pfSir2 binders on small-molecule microarrays, primary screen, biochemical, small-molecule microarray, 635 nm fluorescence (AID 1098).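 Also: score merges spot fluorescence intensity with its signal-to-noise ratio.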 Particulars: small-molecule microarray binding, fluorescence 635 nm; higher = more signal.
Assay [2] is described as follows: small-molecule microarray binders of probe aDKK1, primary screen, biochemical, biotinylated probe, 635/667 nm fluorescence (AID 1099).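 Also: score merges 667nm spot fluorescence with signal to noise across triplicate slides.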 The following applies: higher = more signal.
Assay [3] is described as follows: small-molecule microarray binders of probe aCHRDL2, primary screen, biochemical, biotinylated probe, 635/667 nm fluorescence (AID 1100). Particulars: higher = more signal.
The nature of assay [4]: splicing luciferase reporter signal modulators, primary screen, spliceosome inhibition project, cell-based, HEK293, splice +/- reporter (AID 1101).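 Also: HEK293 cells carrying a splicing-competent luciferase reporter gene; test concentration not given here.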 The following applies: luminescence, 24 h, higher = more signal, called active from +8 up or from −8 down.
For assay [5], the target named is Fibroblast growth factor 10 (Homo sapiens) (UniProt O15520). The assay can be described thus: FGF10 binders on small-molecule microarrays, primary screen, biochemical, small-molecule microarray, 635 nm fluorescence (AID 1102). Particulars: FGF10 binding, fluorescence 635 nm, higher = more signal.
Sequence of Fibroblast growth factor 10 (Homo sapiens) (O15520 whole entry, looked up): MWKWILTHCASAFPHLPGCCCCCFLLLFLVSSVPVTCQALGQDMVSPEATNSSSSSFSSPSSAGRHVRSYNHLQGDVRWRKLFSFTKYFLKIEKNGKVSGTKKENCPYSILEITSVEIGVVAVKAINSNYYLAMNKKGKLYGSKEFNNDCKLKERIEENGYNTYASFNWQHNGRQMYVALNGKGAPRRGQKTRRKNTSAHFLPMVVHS
Assay [6] concerns glycogen synthase kinase-3 (GSK3A per assay name; protocol says GSK3B). Kind of assay: GSK3 binders on small-molecule microarrays, primary screen, biochemical, small-molecule microarray, 635 nm fluorescence, GSK3A (AID 1103). Also: the record names both GSK3A and GSK3B. Particulars: small-molecule microarray binding, fluorescence 635 nm; higher = more signal.
Assay [7] has as its target Epidermal growth factor receptor (Homo sapiens) (UniProt P00533). The assay can be described thus: EGFR binders on small-molecule microarrays, primary screen, biochemical, small-molecule microarray, 635 nm fluorescence (AID 1104).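 Also: score merges 667 nm emission intensity with spot signal to noise over triplicate slides.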 The following applies: EGFR binding, higher = more signal.
The target of assay [8] is Follistatin-related protein 3 (Homo sapiens) (UniProt O95633). The assay can be described thus: FSTL3 binders on small-molecule microarrays, primary screen, biochemical, small-molecule microarray, 635 nm fluorescence (AID 1105).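 Also: score merges emission near 667 nm and signal to noise per printed spot across three slides.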 The following applies: FSTL3 binding, higher = more signal.
Sequence of Follistatin-related protein 3 (Homo sapiens) (O95633 whole entry, looked up): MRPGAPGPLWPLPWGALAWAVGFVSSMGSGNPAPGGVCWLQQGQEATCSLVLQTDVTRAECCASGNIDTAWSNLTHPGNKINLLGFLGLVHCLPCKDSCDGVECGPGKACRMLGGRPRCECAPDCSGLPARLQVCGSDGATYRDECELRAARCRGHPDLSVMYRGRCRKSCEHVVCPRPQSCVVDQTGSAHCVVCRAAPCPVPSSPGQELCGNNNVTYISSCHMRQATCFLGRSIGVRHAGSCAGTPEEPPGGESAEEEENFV
Assay [9] has as its target Dickkopf-related protein 1 (Homo sapiens) (UniProt O94907). Kind of assay: DKK1 binders on small-molecule microarrays, primary screen, biochemical, small-molecule microarray, 635 nm fluorescence scan (AID 1106).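 Also: score merges emission near 667 nm with signal to noise over three replicate slides.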 Particulars: DKK1 binding, higher = more signal.
The test system of assay [10] is Inhibin beta A chain (activin A). The assay can be described thus: INHBA (activin A) binders on microarrays, primary screen, biochemical, small-molecule microarray, 635 nm fluorescence scan (AID 1107).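 Also: mouse activin A protein probed at 4.33 µg/mL on printed slides; score merges bound-protein fluorescence near 667 nm with spot signal-to-noise.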 The following applies: small-molecule microarray binding, higher = more signal.
Assay [11] concerns Human papillomavirus type 1a protein E7 (residues 44-93). Kind of assay: HPV1a E7 fragment binders on microarrays, primary screen, biochemical, small-molecule microarray, residues 44-93, 635 nm fluorescence (AID 1108).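 Also: E7 fragment applied at 1 µg/mL in TBST for 1 h at 4 C; score combines spot fluorescence with its signal to noise ratio.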 Particulars: small-molecule microarray binding, fluorescence 635 nm; higher = more signal.
Assay [12] can be described thus: modulators of HCV replicon luciferase signal, primary screen, HCV replication inhibitor project, Huh7 cells, luciferase reporter (AID 1109).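 Also: huh7 hepatoma cells harbouring a luciferase neomycin HCV replicon reporter; luciferase luminescence as measure of HCV replicon replication; test concentration not given here.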 The following applies: 48 h, higher = more signal.
Assay [13] deals with Left-right determination factor 2 (Homo sapiens) (UniProt O00292). Kind of assay: LEFTY2 binders on small-molecule microarrays, primary screen, biochemical, small-molecule microarray, 635 nm fluorescence scan (AID 1110). The following applies: LEFTY2 binding, higher = more signal.
Sequence of Left-right determination factor 2 (Homo sapiens) (O00292 whole entry, looked up): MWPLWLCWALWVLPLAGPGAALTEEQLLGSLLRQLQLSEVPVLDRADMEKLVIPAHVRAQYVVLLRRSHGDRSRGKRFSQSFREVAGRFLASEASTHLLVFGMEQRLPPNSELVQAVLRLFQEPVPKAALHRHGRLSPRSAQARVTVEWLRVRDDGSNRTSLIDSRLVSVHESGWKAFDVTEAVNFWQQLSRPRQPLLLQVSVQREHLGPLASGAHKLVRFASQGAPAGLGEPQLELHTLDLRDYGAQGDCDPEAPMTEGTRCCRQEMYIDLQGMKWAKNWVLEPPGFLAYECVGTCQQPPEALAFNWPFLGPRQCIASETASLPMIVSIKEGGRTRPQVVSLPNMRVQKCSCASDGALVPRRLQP
Assay [14] addresses Calmodulin-1 (Homo sapiens) (UniProt P0DP23). The assay can be described thus: CALM1 binders on microarrays, EGTA buffer, profiling panel, biochemical, small-molecule microarray, Cy5-labelled CALM1 (AID 1111).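 Also: labelled calmodulin applied in Tris saline Tween buffer holding calcium plus EGTA and DTT.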 The following applies: Cy5-CALM1 binding fluorescence, higher = more signal.
The target is the same in assay [15]. The assay can be described thus: calcium-bound CALM1 binders on microarrays, profiling panel, artefact control for SMM control-protein annotation, biochemical, small-molecule microarray, Cy5-labelled CALM1, plus calcium (AID 1112).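 Also: score merges spot fluorescence with signal to noise from triplicate slides.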 Particulars: Cy5-CALM1 binding fluorescence, higher = more signal.
Assay [16] in a line: small-molecule microarray binders of probe aWnt5a, primary screen, biochemical, biotinylated probe, 635/667 nm fluorescence (AID 1113).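 Also: score merges 667 nm fluorescence intensity with signal-to-noise per printed feature.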 The following applies: higher = more signal.
Assay [17] is described as follows: small-molecule microarray binders of probe aShh, primary screen, biochemical, biotinylated probe, 635/667 nm fluorescence (AID 1114).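 Also: probe is biotin-labelled aShh protein from a stem cell growth factor screen; measures binding of labelled protein to compounds printed on the slide; score merges feature fluorescence at 667 nm with signal-to-noise.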 Particulars: higher = more signal.
The nature of assay [18]: small-molecule microarray binders of probe aNog, primary screen, biochemical, biotinylated probe, 635/667 nm fluorescence (AID 1115).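 Also: probe is biotinylated aNog protein used at 0.15 µg/mL for 1 h at 4 C; z-score combines 667 nm fluorescence of each spot with its signal to noise.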 Particulars: higher = more signal.
Assay [19] addresses Torsin-1A-interacting protein 1 (Homo sapiens) (UniProt Q5JTV8). The assay can be described thus: LAP1 binders from COS7 cell lysate, primary screen, small-molecule microarray, 635/667 nm fluorescence (AID 1116). Particulars: COS7-hLAP1 lysate binding, 635 nm fluorescence, higher = more signal.
In assay [20] the target is Alpha-bungarotoxin (Bungarus multicinctus) (UniProt P60615). The assay can be described thus: alpha-bungarotoxin binders on microarray, profiling panel, artefact control for SMM control protein annotation, biochemical, small-molecule microarray, Alexa647 label, 635/667 nm fluorescence (AID 1117). The following applies: alpha-BTX-A647 binding fluorescence, higher = more signal.
Sequence of Alpha-bungarotoxin (Bungarus multicinctus) (P60615 whole entry, looked up): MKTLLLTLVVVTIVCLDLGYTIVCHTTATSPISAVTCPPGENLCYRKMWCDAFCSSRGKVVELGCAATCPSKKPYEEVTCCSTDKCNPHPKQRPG

Sequence of Torsin-1A-interacting protein 1 (Homo sapiens) (Q5JTV8 whole entry, looked up): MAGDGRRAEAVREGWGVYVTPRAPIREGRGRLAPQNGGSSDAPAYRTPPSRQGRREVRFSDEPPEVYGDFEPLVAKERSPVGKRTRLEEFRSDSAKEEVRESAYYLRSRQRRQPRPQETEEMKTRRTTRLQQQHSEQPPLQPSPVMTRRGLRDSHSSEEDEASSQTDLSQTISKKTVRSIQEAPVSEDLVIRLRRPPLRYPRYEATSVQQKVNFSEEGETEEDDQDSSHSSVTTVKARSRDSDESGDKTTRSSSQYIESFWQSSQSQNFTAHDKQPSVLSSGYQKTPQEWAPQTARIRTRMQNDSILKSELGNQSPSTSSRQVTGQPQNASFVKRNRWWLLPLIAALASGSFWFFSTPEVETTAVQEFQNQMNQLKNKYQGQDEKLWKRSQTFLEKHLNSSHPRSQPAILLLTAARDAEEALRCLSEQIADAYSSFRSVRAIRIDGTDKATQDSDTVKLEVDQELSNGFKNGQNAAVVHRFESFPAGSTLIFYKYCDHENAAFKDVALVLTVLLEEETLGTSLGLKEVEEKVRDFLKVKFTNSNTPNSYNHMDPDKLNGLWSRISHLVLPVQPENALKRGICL
Sequence of Epidermal growth factor receptor (Homo sapiens) (P00533 whole entry, looked up): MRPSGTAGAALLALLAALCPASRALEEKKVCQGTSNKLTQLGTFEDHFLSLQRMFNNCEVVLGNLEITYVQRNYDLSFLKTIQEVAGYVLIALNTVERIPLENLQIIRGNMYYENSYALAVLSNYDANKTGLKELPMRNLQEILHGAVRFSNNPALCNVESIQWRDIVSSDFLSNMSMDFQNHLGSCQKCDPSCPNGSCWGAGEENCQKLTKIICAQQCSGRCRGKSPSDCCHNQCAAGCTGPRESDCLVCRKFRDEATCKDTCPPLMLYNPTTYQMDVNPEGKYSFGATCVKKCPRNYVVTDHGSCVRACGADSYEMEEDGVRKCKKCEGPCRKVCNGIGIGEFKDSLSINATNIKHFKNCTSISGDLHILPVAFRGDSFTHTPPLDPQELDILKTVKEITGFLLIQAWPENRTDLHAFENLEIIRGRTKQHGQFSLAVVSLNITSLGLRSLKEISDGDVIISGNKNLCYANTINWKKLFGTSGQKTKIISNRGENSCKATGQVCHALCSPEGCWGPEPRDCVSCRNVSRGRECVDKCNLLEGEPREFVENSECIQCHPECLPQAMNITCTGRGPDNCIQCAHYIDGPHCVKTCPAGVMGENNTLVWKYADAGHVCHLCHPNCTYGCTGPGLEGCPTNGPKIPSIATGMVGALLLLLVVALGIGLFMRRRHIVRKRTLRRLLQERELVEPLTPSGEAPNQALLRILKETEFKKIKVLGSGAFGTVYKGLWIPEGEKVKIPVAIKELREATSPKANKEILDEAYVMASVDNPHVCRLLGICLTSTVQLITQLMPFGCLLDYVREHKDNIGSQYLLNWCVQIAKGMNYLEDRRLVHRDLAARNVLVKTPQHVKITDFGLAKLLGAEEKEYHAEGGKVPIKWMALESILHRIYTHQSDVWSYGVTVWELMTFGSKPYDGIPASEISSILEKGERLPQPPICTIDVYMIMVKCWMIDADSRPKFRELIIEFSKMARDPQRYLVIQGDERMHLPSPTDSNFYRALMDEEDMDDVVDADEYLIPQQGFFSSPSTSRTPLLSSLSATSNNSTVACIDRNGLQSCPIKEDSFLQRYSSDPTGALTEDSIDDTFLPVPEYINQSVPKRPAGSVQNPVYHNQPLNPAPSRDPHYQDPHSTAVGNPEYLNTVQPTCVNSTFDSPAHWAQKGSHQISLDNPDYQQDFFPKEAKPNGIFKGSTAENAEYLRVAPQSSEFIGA
Sequence of Dickkopf-related protein 1 (Homo sapiens) (O94907 whole entry, looked up): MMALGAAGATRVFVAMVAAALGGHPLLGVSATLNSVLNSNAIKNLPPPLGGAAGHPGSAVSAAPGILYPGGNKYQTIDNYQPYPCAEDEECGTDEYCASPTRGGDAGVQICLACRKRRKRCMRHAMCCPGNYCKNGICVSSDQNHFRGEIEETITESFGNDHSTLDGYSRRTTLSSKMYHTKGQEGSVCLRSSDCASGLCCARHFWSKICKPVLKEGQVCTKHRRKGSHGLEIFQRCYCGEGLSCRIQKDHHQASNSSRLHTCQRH

For `CCOC(=O)C[C@H]1[C@H](OC(=O)c2ccc(-c3ccccc3)cc2)[C@@H](NC(=O)c2ccccc2)c2cc(OCCCO)ccc2N1C(=O)Cc1ccc(OC)cc1`, the composite z-score is -0.881 in assay [1]; -0.0345 in [2]; 0.565 in assay [3]; 0.241 in assay [5]; -0.919 in assay [6]; 0.0903 in [7]. The composite z-score in [8] was -0.56; in assay [9], -0.237; in assay [10], 0.54; in assay [11], -0.149; in [13] it was 0.199; in assay [14] it was 0.594. In addition, the composite z-score is 0.534 in assay [15]; -0.1 in [16]; -0.147 in [17]; -0.18 in assay [18]; 0.328 in [19]; 0.281 in [20]. The results for the z-score in assay [4] and in [12] were -0.486 (inactive) and -1.41, respectively.

For `COc1ccc([C@H]2OC[C@@H]3CCC(=O)N32)cc1`, the composite z-score in [1] was 0.178; in [2], -0.235; in [3], -0.374; in assay [5] it was 0.66; in [6] it was 1.17; in assay [7] it was 0.339. For the same molecule, the composite z-score in [8] is 0.954; in [9], 0.294; in assay [10] it was 0.0892; in assay [11], 0.493; in assay [13], 0.556; in assay [14], -0.313. For the same molecule, the composite z-score in assay [15] was -0.525; in assay [16] it was -0.18; in [17], 0.0062; in [18] it was -0.324; in assay [19], 0.493; in assay [20], -0.122. The z-score in assay [4] was -0.00375 (inactive); in assay [12] it was 0.574.

Turning to `COCC(=C=CC[C@@H](O)c1ccc(OCCO)cc1)C[C@@H](O)c1ccccn1`, the composite z-score in [1] was 0.0525; in assay [2], -0.201; in [3], -0.288; in [5], 0.377; in [6], 0.0621; in [7] it was 0.0724. Moreover, the composite z-score was 0.439 in [8]; 0.0579 in assay [9]; 1.18 in assay [10]; 0.518 in assay [11]; 0.33 in assay [13]; -0.336 in [14]. Moreover, the composite z-score is -0.125 in [15]; 0.0173 in assay [16]; 0.227 in [17]; -0.0184 in [18]; 0.407 in [19]; 0.338 in [20]. Also, the z-score in [4] is 0.0733 (inactive); in assay [12], -1.24.

Regarding `O=C1O[C@H](c2ccccc2)[C@H](c2ccccc2)N2[C@H]1[C@@H](C(=O)NC[C@H](O)c1ccccc1)[C@]1(C(=O)Nc3ccc(C#CC4=CCCCC4)cc31)[C@H]2c1ccccc1OCCO`, the composite z-score is 0.312 in assay [1]; 0.697 in assay [2]; 0.722 in [3]; 0.439 in assay [5]; 1.13 in [6]; 0.208 in assay [7]. Besides, the composite z-score is 0.627 in assay [8]; 0.359 in [9]; 1.06 in assay [10]; 1.06 in assay [11]; 0.155 in assay [13]; 1.42 in assay [14]. Besides, the composite z-score was 0.944 in assay [15]; 0.0101 in assay [16]; 0.328 in [17]; 0.157 in [18]; 1.02 in assay [19]; 1.7 in assay [20]. The z-score is -1.74 (inactive) in assay [4] and -3.16 in assay [12].

As to `O=C(CS)NCCCCCNC(=O)[C@H]1C[C@H]2C(=O)NCC(=O)N2[C@H]1c1ccc(O)cc1`, the composite z-score was 0.394 in assay [1]; -0.164 in [2]; 0.699 in assay [3]; -1.04 in assay [5]; -1.32 in assay [6]; -0.641 in assay [7]. For the same molecule, the composite z-score is -0.749 in assay [8]; -0.887 in [9]; -0.583 in assay [10]; -1.12 in assay [11]; -0.55 in [13]; -0.0906 in [14]. In addition, the composite z-score in assay [15] was -0.0879; in assay [16], -0.256; in assay [17], -0.214; in assay [18], -0.175; in assay [19], -0.736; in assay [20], -0.129. For the same molecule, the figures for the z-score in [4] and in assay [12] were -1.35 (inactive) and 0.464, respectively.
